The list is not random: actives were taken first. Their share in the collection is about 4.3%.
D3 ag = D3 dopamine receptor (human) agonism; AID 652048; max activation, %; D3R DiscoveRx beta-arrestin cells, luminescence, 90 min; 410,000 compounds, 0.58% hits; in the data active means max activation above about 30%; further: 0% is about no effect
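Agonist-mode cell screen: cells plated at 1500/well and incubated overnight at 37 °C, then exposed to library compounds for 90 min at 37 °C. Detection reagent was added for 30–60 min at room temperature, and luminescence was read.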
D3 antag = blocks the human D3 dopamine receptor; max response, negative = inhibition, %; P35462; D3R cells, DiscoveRx beta-arrestin luminescence, antagonist mode; active compounds read low; AID 652054; 360,000 compounds, 2.5% hits; in the data active means max response below about -50%; inconclusive means no clear call, values can overlap the other calls; further: on the % scale 0 is the no-effect control and ±100 the full control effect
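Cells plated overnight at 1500 cells/well, then exposed to library compounds with dopamine controls for 90 minutes at 37 degrees C. DiscoveRx reagent added for 30–60 minutes at room temperature; luminescence read, quantitative HTS format.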
GLP1R inv ag = GLP-1 receptor (human) inverse agonism; P43220; HEK293 GLP-1R CRE-luciferase, luminescence, 24 h; GLP-1R form is constitutively active; Potency, µM (titrated, usually from 38.3 µM), inactives show at the highest dose activity change, negative = inhibition, actives largely listed as inhibitors; 410,000 compounds, 1.6% hits; further: potency means the concentration at half of the fitted maximal effect; on the % scale 0 is the no-effect control and ±100 the full control effect; nearly all actives have a fitted effect of over 55% in size
Target sequence (P43220 whole entry, looked up): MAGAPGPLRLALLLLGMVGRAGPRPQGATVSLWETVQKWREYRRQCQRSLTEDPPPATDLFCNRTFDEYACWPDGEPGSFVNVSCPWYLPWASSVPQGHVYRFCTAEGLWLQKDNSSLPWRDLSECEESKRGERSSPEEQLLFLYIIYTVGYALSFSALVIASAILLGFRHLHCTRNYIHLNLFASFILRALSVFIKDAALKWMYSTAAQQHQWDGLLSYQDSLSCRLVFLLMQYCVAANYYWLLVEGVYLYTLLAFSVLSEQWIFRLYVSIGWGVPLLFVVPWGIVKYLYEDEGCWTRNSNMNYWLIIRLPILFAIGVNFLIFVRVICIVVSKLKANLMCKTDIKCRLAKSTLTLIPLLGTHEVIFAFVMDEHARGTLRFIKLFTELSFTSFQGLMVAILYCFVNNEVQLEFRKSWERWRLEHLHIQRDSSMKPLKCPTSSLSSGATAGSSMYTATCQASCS
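Seeding at 200 cells/uL, 12 h culture, 24 hr compound treatment, then luciferase reagent and a luminescence read; cells are HEK293 stably expressing a constitutively active GLP-1R plus cAMP-responsive luciferase.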
GLP-1R agonist = activates the human GLP-1 receptor; P43220; HEK293 GLP-1R CRE-luciferase, luminescence, 4-6 h; cells express a hypersensitive GLP-1R form; Potency, µM (series often up to 45.6 µM), inactives show top-dose activation, most hits filed as activators; 380,000 compounds, 0.007% hits; AID 624172; further: potency means the concentration at half of the fitted maximal effect; % of control where 0% means no effect
The depositor's hits bear a star; ? = inconclusive; . = no result shown. Unless noted, the call rests on the fitted dose curve; in most records, active means well fitted curve in the direction sought with a large enough effect; inconclusive means small, poorly fitted or top-dose-only effect, or another doubt; inactive means no such curve, though single readings can be large; an effect the other way counts as inactive or inconclusive.

SMILES	D3 ag	D3 antag	GLP1R inv ag	GLP-1R agonist
Fc1ccc(C(Nc2ccccc2Cl)c2nnc(-c3ccccc3Cl)o2)cc1 (configuration not stated)	5	.	?	.
CCOC(=O)C1CCCN(CC(=O)Nc2c(C(=O)OC)[nH]c3ccc(Br)cc23)C1 (configuration not stated)	-15	-51*	?	-22%
O=C(Nc1ccc(S(=O)(=O)N2CCCCC2)cc1)C1CCN(C(=O)c2ccco2)CC1	-10	-7	?	6%
COc1ccc(-c2c(C(=O)c3ccccc3)[nH]c(N)c2C(=O)c2ccccc2)cc1OC	-10	-67*	15%	-4%
CC1(C)CC(=O)c2cc(OCC(=O)NCCCN3CCN(c4ccccc4F)CC3)ccc2O1	-2	-55*	0%	0%
c1ccc2cc(CSCc3nc4ccccc4[nH]3)ccc2c1	-8	-17	10µM*	-2%
CCOC(=O)N1CCN(C2CC(=O)N(c3ccc(C)cc3)C2=O)CC1 (configuration not stated)	-11	-63*	4%	14%
CCCCC1=CC2=C(c3ccco3)C(=O)C(C)(OC(=O)c3ccc(OC)cc3)C(=O)C2=CN1CCOC (configuration not stated)	-12	-6	-10%	-1%
O=C(Nc1nc(-c2ccc(Br)cc2)cs1)c1cccnc1	4	6	23%	4%
O=C(CN1C(=O)c2ccccc2S1(=O)=O)c1ccc(OC(F)F)cc1	-5	?	?	-24%
C=CCOC(=O)C(C#N)c1nc2ccccc2nc1N1CCN(c2ccccc2OCC)CC1 (configuration not stated)	-11	-12	?	-1%
CC1CC(N(C(=O)c2ccco2)c2ccccc2)c2ccccc2N1 (configuration not stated)	-18	-58*	?	-2%
c1cc2cc(-c3c(-c4ccc5c(c4)OCO5)noc3-c3ccsc3)ccc2[nH]1	-15	0	?	-1%
Nc1ccn([C@@H]2O[C@H](CO)[C@@H](O)[C@@H]2O)c(=O)n1	19	25	?	-2%
c1ccc(-c2nnc(CN3CCN(c4ccccn4)CC3)o2)cc1	98*	.	2%	.
CCOC(=O)c1[nH]c2ccc(F)cc2c1NC(=O)C(C)N1CCc2cc(OC)c(OC)cc2C1 (configuration not stated)	-11	-55*	0%	6%
O=C1Cc2cc(S(=O)(=O)Nc3ccc(N4CCOCC4)cc3)ccc2N1	-2	-21	57%	17%
c1ccc(CN2CCN(C3CCCSc4ccccc43)CC2)cc1 (configuration not stated)	-48	-85*	?	-2%
COc1ccc(Br)cc1/C=N/NC(=O)c1cc(OC)c(OC)c(OC)c1	2	32	4%	4%
COC(=O)c1c(-c2ccc(Cl)cc2)noc1N1CCN(c2cccc(C(F)(F)F)c2)CC1	95*	.	-16%	.
O=C(NCC(c1ccco1)N1CCc2ccccc21)c1cccc([N+](=O)[O-])c1 (configuration not stated)	1	6	10µM*	23%
CCCN1CCN(C(=O)c2noc3c2COc2ccc(C)cc2-3)CC1	0	-64*	-24%	0%
CC(=O)N1CCc2cc(S(=O)(=O)N3CCOCC3)ccc21	0	15	12%	-6%
CCOC(=O)C(C)NC(=O)C1CCN(c2ncnc3c2nc2n3CCCCC2)CC1 (configuration not stated)	-4	.	-2%	.
Fc1ccc(CN2CCN3CCCC3C2C2CCCCC2)cc1F (configuration not stated)	-13	-78*	?	-7%
SMILES	D3 ag	D3 antag	GLP1R inv ag	GLP-1R agonist
Cc1cc(C)c(S(=O)(=O)NCCc2cc3cc(C)c(C)cc3[nH]c2=O)c(C)c1	6	.	0%	0%
Cc1ccc(C(=O)NC(=S)N2CCN(c3ccc([N+](=O)[O-])cc3)CC2)cc1	-23	-53*	-13%	6%
CCCS(=O)(=O)c1ncc(Cl)c(C(=O)N(Cc2ccccc2)Cc2ccco2)n1	-26	.	13µM*	.
CN(C)CCCN(C(=O)c1cccs1)c1nc(-c2ccccc2)cs1	-37	-53*	0%	0%
Cc1cc(C)cc(NC(=O)CN2C(=O)c3ccccc3Sc3ncccc32)c1	-7	.	-15%	1%
Cc1ccc(C2CC(C(F)(F)F)n3nc(C(=O)NCc4c(C)nn(C)c4C)c(Cl)c3N2)cc1 (configuration not stated)	34*	30	2%	-3%
Cc1c(C(=O)N2CCCC2)sc(NC(=O)c2ccc(Cl)cc2)c1C#N	-4	-55*	5%	0%
CN1CCN(C(=O)CCCOc2ccc(Cl)cc2Cl)CC1	-3	-53*	0%	?
CCS(=O)(=O)N1CCC(C(=O)NCCCN2CCC(Cc3ccccc3)CC2)CC1	-1	-12	1%	-5%
COc1ccc(-c2csc(NC(=O)c3ccccc3NS(=O)(=O)c3ccc(C)cc3)n2)cc1	8	6	4.5µM*	-30%
CCOC(=O)c1c(C)n(-c2ccc(OC)cc2)c2ccc(O)c(CN(C)C)c12	1	-1	5.6µM*	11%
O=C(NCCCn1ccnc1)c1ccc(-c2ccccc2)cc1	3	22	7%	-5%
Cn1cncc1C#Cc1c(C=O)n(C)c2ccccc12	2	6	10%	15%
CCOc1ccc(-c2cc(C(=O)N3CCN(c4ccc(C)cc4)C(C)C3)c3ccccc3n2)cc1 (configuration not stated)	5	.	-21%	.
CC(C)c1ccc(OCC(=O)NC2CCCC2)cc1	1	18	?	5%
COc1ccc(N(C(=O)COc2c(C)cccc2C)S(=O)(=O)c2ccc(Cl)cc2)cc1	-22	.	10µM*	.
COc1ccc(CN2CCNC(=O)C2CC(=O)NC2CCOCC2)c(F)c1 (configuration not stated)	6	-14	4%	-2%
O=C(c1cccs1)N1CCN(Cc2ccccc2)CC1	11	-17	-9%	4%
COc1cccc(-n2c(SCc3cccc(C)c3)nc3c([nH]c4ccccc43)c2=O)c1	5	.	?	7%
Cc1nnc(SCC(=O)N2CC(=O)Nc3ccccc32)n1Cc1ccccc1	-6	-66*	6%	-7%
CCOC(=O)N1CCC(Nc2c(OCC)c(=O)c2=O)CC1	-2	23	1%	-5%

High-throughput results from PubChem.
